The text below walks through data of PubChem BioAssay.

Test [1] can be described thus: sensitizers of A549 cells to miR-34 induction, primary screen, imaging, A549 dox-inducible miR-34, nuclei and caspase counts (AID 1347080;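 active = compounds whose cell count with miR-34 switched on is under 0.7 times the count with it off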). As to conditions: A549 miR-34 inducible, Hoechst nuclei count, 48 h.
Test [2] can be described thus: survival rescue of mitochondrial mutant cells in low glucose, primary screen, MELAS cybrids, Rieske KO mouse fibroblasts, CellTiter-Glo (AID 1508586;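 active = mean z-score across replicates of 1.96 or higher in either the MELAS or the Rieske mutant cell line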;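 also: z relative to plate mean and SD of compound and empty wells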).
Test [3] is described as follows: ovarian cancer cell viability with rucaparib, profiling panel, oncology-focused library, rucaparib conditional (AID 1508598). The settings on record: patient-derived ovarian cancer cells, CellTiter-Glo viability, 144 h, stronger effect = lower value. A general note: Cellular ATP, detected with luciferase, serves as a proxy for viable cell number.
A short description of test [4]: viability rescue of complex I mutant cybrids, primary screen, cell-based, galactose medium, ATP luminescence (AID 1645843;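 active = z-score of at least 1.8 in each of two replicates, scored against plate mean and spread of sample wells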;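 also: positive z means more ATP and so rescue of galactose-driven cybrid death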). The settings on record: complex I mutant cybrid cells, 72 h, stronger effect = higher value.
Where [5] appears, read: stronger effect = lower value, cell number ratio, induced over uninduced.
[6] abbreviates: measured here: relative caspase fold change +Dox/-Dox.
Where [7] appears, read: measured here: total cells with miR-34 induction, stronger effect = lower value.
Setting [8] is: measured here: total cells without miR-34 induction.
The mark [9] stands for this setting: MELAS cybrid survival, CellTiter-Glo 48 h, stronger effect = higher value.
Setting [10] is: Rieske KO mouse fibroblast survival, CellTiter-Glo 72 h.

Several values for one entry are separate records, joined by “and”; a condition that tells them apart may be missing. Equal values may be shown once. Activity calls are given as the source filed them.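 The calls were made as follows, unless noted: active = normalized viability below 100% at a tested concentration; inactive = the rest.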

By viability is commonly meant a read-out of living cells in per cent, often relative to untreated cells. As for `CCNC(=O)c1noc(-c2cc(Cl)c(O)cc2O)c1-c1ccc(OC)cc1`, the results for the fold change in test [1] (setting [5]) and in test [1] (setting [6]) were 0.987 (inactive) and 0.496, respectively. The cell count came to 2390 in test [1] (setting [7]) and 2420 in test [1] (setting [8]). Also, the values for the z-score in test [2] (setting [9]) and in test [2] (setting [10]) were 2.58 (active) and -1.9, respectively. The viability in test [3] (at 0.000305 µM, OCI-C5x cells, with rucaparib 10 µM, 100% = cells with rucaparib alone) was 129% (inactive); in test [3] (at 0.000305 µM, OCI-C5x cells, without rucaparib), 113% (inactive); in test [3] (at 0.000305 µM, OCI-P5x cells, with rucaparib 20 µM, 100% = cells with rucaparib alone), 105% (inactive); in test [3] (at 0.000305 µM, OCI-P5x cells, without rucaparib) it was 98% (active); in test [3] (at 0.00122 µM, OCI-C5x cells, with rucaparib 10 µM, 100% = cells with rucaparib alone), 120% (inactive); in test [3] (at 0.00122 µM, OCI-C5x cells, without rucaparib) it was 120% (inactive). Also, the viability is 101% (inactive) in test [3] (at 0.00122 µM, OCI-P5x cells, with rucaparib 20 µM, 100% = cells with rucaparib alone); 102% (inactive) in test [3] (at 0.00122 µM, OCI-P5x cells, without rucaparib); 138% (inactive) in test [3] (at 0.00488 µM, OCI-C5x cells, with rucaparib 10 µM, 100% = cells with rucaparib alone); 120% (inactive) in test [3] (at 0.00488 µM, OCI-C5x cells, without rucaparib); 100% (inactive) in test [3] (at 0.00488 µM, OCI-P5x cells, with rucaparib 20 µM, 100% = cells with rucaparib alone); 101% (inactive) in test [3] (at 0.00488 µM, OCI-P5x cells, without rucaparib). Moreover, the viability in test [3] (at 0.0195 µM, OCI-C5x cells, with rucaparib 10 µM, 100% = cells with rucaparib alone) is 181% (inactive); in test [3] (at 0.0195 µM, OCI-C5x cells, without rucaparib) it was 140% (inactive); in test [3] (at 0.0195 µM, OCI-P5x cells, with rucaparib 20 µM, 100% = cells with rucaparib alone) it was 33.1% (active); in test [3] (at 0.0195 µM, OCI-P5x cells, without rucaparib) it was 82.6% (active); in test [3] (at 0.0781 µM, OCI-C5x cells, with rucaparib 10 µM, 100% = cells with rucaparib alone), 73.6% (active); in test [3] (at 0.0781 µM, OCI-C5x cells, without rucaparib), 39.7% (active). The viability in test [3] (at 0.0781 µM, OCI-P5x cells, with rucaparib 20 µM, 100% = cells with rucaparib alone) is 17.1% (active); in test [3] (at 0.0781 µM, OCI-P5x cells, without rucaparib), 9.14% (active); in test [3] (at 0.313 µM, OCI-C5x cells, with rucaparib 10 µM, 100% = cells with rucaparib alone), 39% (active); in test [3] (at 0.313 µM, OCI-C5x cells, without rucaparib), 22.6% (active); in test [3] (at 0.313 µM, OCI-P5x cells, with rucaparib 20 µM, 100% = cells with rucaparib alone), 12% (active); in test [3] (at 0.313 µM, OCI-P5x cells, without rucaparib) it was 7.17% (active). Besides, the viability was 9.37% (active) in test [3] (at 1.25 µM, OCI-C5x cells, with rucaparib 10 µM, 100% = cells with rucaparib alone); 6.36% (active) in test [3] (at 1.25 µM, OCI-C5x cells, without rucaparib); 4.69% (active) in test [3] (at 1.25 µM, OCI-P5x cells, with rucaparib 20 µM, 100% = cells with rucaparib alone); 4.76% (active) in test [3] (at 1.25 µM, OCI-P5x cells, without rucaparib); 8.73% (active) in test [3] (at 5 µM, OCI-C5x cells, with rucaparib 10 µM, 100% = cells with rucaparib alone); 6.88% (active) in test [3] (at 5 µM, OCI-C5x cells, without rucaparib). Moreover, the viability in test [3] (at 5 µM, OCI-P5x cells, with rucaparib 20 µM, 100% = cells with rucaparib alone) was 4.38% (active); in test [3] (at 5 µM, OCI-P5x cells, without rucaparib) it was 3.37% (active).
For the compound `CC(=O)NCC(=O)N1CCN(Cc2ccc3c(c2)OCO3)C(=O)C1`, the fold change in test [1] (setting [5]) is 0.905 (inactive); in test [1] (setting [6]), 1.72. Moreover, the cell count in test [1] (setting [7]) was 8860; in test [1] (setting [8]) it was 9790. Further, the values for the z-score in test [2] (setting [9]), in test [2] (setting [10]) and in test [4] were 0.0526 (inactive), -0.343 and -0.565 (inactive), respectively.
Turning to `COc1ccc(CC(C)NCC(O)c2ccc(O)c(NC=O)c2)cc1` (stereo not drawn), the fold change is 0.94 (inactive) and 0.989 (inactive) in test [1] (setting [5]); 1.58 and 0.394 in test [1] (setting [6]). The cell count was 10500 and 8090 in test [1] (setting [7]); 11200 and 8180 in test [1] (setting [8]). Further, the z-score in test [2] (setting [9]) is 0.143 (inactive); in test [2] (setting [10]), -0.0828; in test [4], -0.17 (inactive).
On to `O=C(Nc1cc(Br)c(O)c(Br)c1)c1ccccc1`, for which the results for the fold change in test [1] (setting [5]) and in test [1] (setting [6]) were 0.856 (inactive) and 0.708, respectively. Further, the figures for the cell count in test [1] (setting [7]) and in test [1] (setting [8]) were 7950 and 9290, respectively. Also, the results for the z-score in test [2] (setting [9]), in test [2] (setting [10]) and in test [4] were 0.106 (inactive), -0.271 and 0.2 (inactive), respectively.
For `O=C(O)c1ccc(-c2ccc(F)cc2)cc1`, the fold change in test [1] (setting [5]) was 0.935 (inactive); in test [1] (setting [6]), 1.32. In addition, the results for the cell count in test [1] (setting [7]) and in test [1] (setting [8]) were 7840 and 8390, respectively. Also, the z-score in test [2] (setting [9]) is -0.835 (inactive); in test [2] (setting [10]), -0.109; in test [4], 0.26 (inactive).
Take `Cc1ccc(Cn2nccc2NC(=O)Cn2cc(-c3ccc(F)cc3)cn2)o1`: the fold change was 0.895 (inactive) in test [1] (setting [5]) and 0.589 in test [1] (setting [6]). The cell count in test [1] (setting [7]) came to 8330; in test [1] (setting [8]), 9310. For the same compound, the z-score was -0.0022 (inactive) in test [2] (setting [9]), -0.187 in test [2] (setting [10]) and 1.75 (inactive) in test [4].
